# Bioassay records (PubChem BioAssay)
# Shown are actives, neighbours in structure and some others; about 9.8% of the full set was active somewhere.
# ALDH1A1 block – blocks purified human ALDH1A1 activity. actives 7.3% (n = 220,000). Purified ALDH1A1, NADH fluorescence, propionaldehyde substrate. P00352. Potency, µM (titrated, usually from 75.3 µM), inactives show top-dose activity, negative = inhibition, usual class: inhibitors. AID 1030; active = well fitted inhibition curve with a large enough effect, not every such curve was filed as active; inconclusive = small, poorly fitted or top-dose-only effect, or another doubt; inactive = no such curve, though single readings can be large or run the other way;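 note: potency is the fitted concentration of half-maximal effect; plate controls were no enzyme wells and a reference inhibitor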
# JMJD2E inh – blocks human JMJD2E demethylase activity | Potency, µM (titrated, usually from 57.1 µM), for the others: top-dose activity change, negative = inhibition, most hits filed as inhibitors | AID 2147 | actives 1.6% (n = 230,000) | B2RXH2 | JMJD2E catalytic domain, FDH-coupled NADH fluorescence (FDH is formaldehyde dehydrogenase);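 note: potency is the fitted concentration of half-maximal effect; 0% = wells with enzyme and -100% = buffer wells without enzyme; nearly all actives have a fitted effect of over 50% in size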
# Target sequence (B2RXH2 1-337 limits assumed): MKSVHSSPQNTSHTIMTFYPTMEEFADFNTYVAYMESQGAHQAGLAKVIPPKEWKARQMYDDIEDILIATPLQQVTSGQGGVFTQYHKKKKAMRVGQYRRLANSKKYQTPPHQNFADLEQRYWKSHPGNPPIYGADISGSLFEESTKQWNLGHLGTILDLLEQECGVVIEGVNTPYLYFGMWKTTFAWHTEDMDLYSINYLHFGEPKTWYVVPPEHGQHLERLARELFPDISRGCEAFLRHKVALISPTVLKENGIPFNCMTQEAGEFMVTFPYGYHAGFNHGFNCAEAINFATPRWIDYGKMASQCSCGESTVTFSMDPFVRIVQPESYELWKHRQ
# HTT aggregate – mutant huntingtin aggregation inhibition; PC12 HttQ103-GFP aggregates, Acumen cytometry, 40 h; actives 1.1% (n = 220,000); Potency, µM (titrated, usually from 46.1 µM), inactives show at the top dose activity change, negative = inhibition, hits mostly inhibitors; note: potency is the fitted concentration of half-maximal effect; % is set by controls: 0 for no effect and ±100 for the full control effect; nearly all actives have a fitted effect of over 60% in size
#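 PC12 cells stably carrying ecdysone-inducible HTT exon 1 Q103–GFP were induced with tebufenozide (100 nM final) and treated with library compounds in titration. GFP aggregates in lysates were counted by laser scanning cytometry.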
# HPGD block – HPGD (human) dehydrogenase inhibition; P15428; purified HPGD, NADH fluorescence kinetic, PGE2 substrate; Potency, µM, for inactives: at the top dose activity change, negative = inhibition, hits mostly inhibitors; actives 4.3% (n = 150,000); active = well fitted inhibition curve with a large enough effect, not every such curve was filed as active; inconclusive = small, poorly fitted or top-dose-only effect, or another doubt; inactive = no such curve, though single readings can be large or run the other way; note: potency is the fitted concentration of half-maximal effect; % is set by controls: 0 for no effect and ±100 for the full control effect
# Target sequence (P15428 whole entry, looked up): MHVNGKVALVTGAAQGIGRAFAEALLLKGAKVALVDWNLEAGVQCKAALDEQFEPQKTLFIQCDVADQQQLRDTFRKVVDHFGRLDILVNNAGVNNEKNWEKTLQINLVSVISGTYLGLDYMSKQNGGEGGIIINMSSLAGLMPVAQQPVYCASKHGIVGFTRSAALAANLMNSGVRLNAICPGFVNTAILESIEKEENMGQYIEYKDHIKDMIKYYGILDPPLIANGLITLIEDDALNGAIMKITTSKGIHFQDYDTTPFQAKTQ
#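 20 nM HPGD preincubated 15 min at room temperature with compound in 50 mM Tris-HCl pH 8, 0.01% Tween 20. Started with 1 mM NAD+ and 30 uM prostaglandin E2; NADH fluorescence (360/450 nm) read 5 times over 30-s intervals, last minus first.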
# CBFb-RUNX1 inh – blocks binding between human CBF-beta and RUNX1 | Q01196+Q13951 | AlphaScreen CBFb-His/RUNX1-biotin binding, biochemical | Potency, µM (doses to about 59.8 µM), for inactives: at the top dose activity, negative = inhibition, usual class: inhibitors | 230,000 tested, under 10 active | AID 1477; note: % of control where 0% means no effect
#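 Room-temperature protein-protein interaction test with 30 nM each of His-tagged CBF-beta and biotinylated RUNX1, 15 min with compound, then 90 min with nickel plus streptavidin beads. Signal read in AlphaScreen mode.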
# HTT cytoprotect – protects HTT-Q103 PC12 cells, measured by ATP; PC12 HTT-Q103 induced, cytoprotection, ATP luminescence, 40 h; Potency, µM (highest dose often 56.4 µM), without a hit: cytoprotection (ATP increase), usual class: activators; actives 0.14% (n = 230,000); note: potency is the fitted concentration of half-maximal effect; % of control where 0% means no effect; nearly all actives have a fitted effect of over 45% in size
#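 Cells were plated at 1500 per well in phenol red-free DMEM with 5% equine and 5% calf serum. Tebufenozide (100 nM final) and compounds were added, then ATPlite reagent, and luminescence was read.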
# Active calls of the source: *; u = inconclusive; x = not tested or not shown; ! = not confirmed by another sample; [ ] = remark or other dose. Unless noted, calls come from the whole dose curve; as a rule, active = well fitted curve in the direction sought with a large enough effect; inconclusive = small, poorly fitted or top-dose-only effect, or another doubt; inactive = no such curve, though single readings can be large; an effect the other way counts as inactive or inconclusive.
SMILES,ALDH1A1 block,JMJD2E inh,HTT aggregate,HPGD block,CBFb-RUNX1 inh,HTT cytoprotect
COc1cc(OC)cc(C(=O)NC(=S)Nc2cccnc2)c1,u,0%,12%,-7%,0%,-28%
O=C(CSc1n[nH]c(=O)[nH]c1=O)NC1CCCCC1,x,12%,1%[9.22 µM],x,15%,7%[10 µM]
CC(C)OC(=O)NCCOC(=O)Nc1ccc(Cl)c(Cl)c1,4%,6%,7.1µM*,-7%,-4%,26%[10 µM]
O=C(CSc1nnnn1Cc1ccccc1)Nc1ccc2c(c1)OCO2,-47%,0%,-1%,-22%,1%,14%
Cc1ccc(NS(=O)(=O)c2cc3c4c(cccc4c2)C(=O)NC3=O)cc1C,u,-3%,-15%[9.22 µM],x,-11%,-28%[10 µM]
O=C(Nc1ccccc1)C1=C(c2ccccc2)S(=O)(=O)CCS1(=O)=O,u,-1%,5µM*,x,5%,-162%
CCN(CC)S(=O)(=O)c1ccc(-c2nnc(SCC(=O)c3ccc(OC)cc3)o2)cc1,0.35µM*,3%,u,-7%,-2%,1%
CC(C)NC(=O)Cn1nnc(-c2ccc(Cl)cc2)n1,10µM*,-16%,13µM*,x,1%,-17%[10 µM]
CCC(=O)NC(=S)Nc1ccc(NC(=O)COc2ccccc2)cc1,25µM*,-1%,7%,-17%,-6%,-8%[10 µM]
CC(=O)c1ccc(-n2nnnc2SCC(=O)Nc2sc(C)c(C)c2C#N)cc1,18µM*,-9%,u,-9%,-14%,11%[10 µM]
CCn1cc(C(=O)NCCOC)c(=O)c2ccc(C)nc21,11µM*,8%,-2%,-27%,-7%,-22%
O=C1OC(c2ccccc2)=C/C1=C/N1CCOCC1,7.9µM*,-8%,-11%,-19%,6%,-15%[10 µM]
O=C(O)CCCN1C(=O)/C(=C/c2ccncc2)SC1=S,x,u,5%[9.22 µM],x,-3%,19%[10 µM]
O=Cc1ccc(-c2ccc(C(=O)O)cc2)o1,x,u,1%[9.22 µM],x,23%,-7%[10 µM]
CCN(CC)C(=O)Cn1c(=O)n(-c2ccccc2)c(=O)c2sccc21,4%,22%,17%,x,-15%,-26%
Cc1ccc(C)c(NC(=S)NNC(=O)c2csc3c2CCC(C)C3)c1 (stereo not drawn),10µM*,-5%,-3%,-10%,-4%,1%
COc1cc(OC)cc(C(=O)NCC(=O)OCc2nc3ccccc3s2)c1,-8%,-11%,u,x,-22%,-78%[10 µM]
c1ccc(-n2nnnc2SCc2cccc(CSc3nnnn3-c3ccccc3)n2)cc1,1.6µM*,7%,-1%,-7%,7%,7%[10 µM]
COc1cccc(-c2nc(N3CCCC3)c3ccccc3n2)c1O,-4%,-1%,-13%[9.22 µM],x,1%,-25%[10 µM]
CSc1nc(Oc2ccccc2)c2sccc2n1,-7%,2%,-2%,-5%,18%,3%[10 µM]
COc1ccc(C2C(C(=O)c3ccccc3)N3c4ccccc4C=CC3C2[N+](=O)[O-])cc1 (stereo not drawn),25µM*,-16%,18µM*,x,-29%,-70%
CCOc1ccc2nc(N=NC3=C(O)CC(C)(C)CC3=O)sc2c1,u,22µM*,-12%,x,x,-56%
O=C(Nc1cc(Cl)c(O)c(Cl)c1)C1CCCO1 (stereo not drawn),u,u,-23%,25µM*,-7%,-17%
CCN1CCN(C(=O)/C=C/c2ccc(C)o2)CC1,-10%,14%,-2%,-13%,-9%,0%[10 µM]
CC1=[N+](C)N(c2ccccc2)C(=O)C1N=C/C=C/c1ccccc1 (stereo not drawn),x,-4%,-8%[9.22 µM],x,4%,-1%[10 µM]
SMILES,ALDH1A1 block,JMJD2E inh,HTT aggregate,HPGD block,CBFb-RUNX1 inh,HTT cytoprotect
CCOc1ccc(Br)cc1C(=O)Nc1ccc(C(=O)NCC(C)C)cc1,-2%,-2%,26%,2µM*,-22%,x
OCCN(CO)CO,4%[13.5 µM],x,x,-2%,x,-3%[10 µM]
Cc1ccc(N2NC(=O)/C(=C/c3ccc(-c4ccc(Cl)c(C(=O)O)c4)o3)C2=O)cc1,8.9µM*,-1%,21%,x,3%,x
Cc1sc(NC(=O)CSc2nnc(CCNC(=O)c3cccs3)n2C)nc1-c1ccccc1,11%,16%,-11%,-2%,7%,14%[10 µM]
CNC(=O)CSc1nnnn1-c1cc(C)ccc1C,u,2%,-5%,-8%,4%,-2%[10 µM]
CC(C)(C)c1ccc(Oc2ccc(NC(=O)c3ccco3)cn2)cc1,x,-2%,u,x,0%,-66%[10 µM]
Cc1cccc(C(=O)N2CCCCCC2)c1,13%,3%,-7%,5µM*,-5%,-10%
O=C(c1cccc([N+](=O)[O-])c1)N1CCCC(C(=O)N2CCCCC2)C1 (stereo not drawn),x,-7%,-8%[9.22 µM],x,8%,10%[10 µM]
CCOc1ccccc1N1CCN(C(=O)CCCN2C(=O)c3cccc4cccc(c34)C2=O)CC1,u,u,20µM*,-21%,-11%,-16%[10 µM]
COc1ccc(C2=NN(C(=S)Nc3ccccc3)C(c3ccccc3)C2)cc1 (stereo not drawn),13µM*,-19%,3%,-23%,-14%,x
COc1ccc(C(=O)NC(=S)Nc2cc(C)ccn2)cc1[N+](=O)[O-],0.32µM*,-4%,1%,-9%,-7%,0%[10 µM]
CCCC(=O)NC(=S)Nc1sc2c(c1C(N)=O)CCC2,8.9µM*,-2%,-13%,25µM*,-4%,x
CCCC(=O)Nc1ccc(Nc2ccccc2)cc1,u,7%,-9%,16µM*,4%,16%[0.074 µM]
Brc1ccccc1C1=Nn2c(nnc2-c2ccco2)SC1,x,0%,-11%[9.22 µM],x,-1%,9%[10 µM]
O=C(CSc1nc2ccccc2o1)N1CCCC1,-2%,-3%,13%,25µM*,5%,-19%
Cc1cccc(C(=O)O/N=C2/CC3CCC2(C)C3(C)C)c1 (stereo not drawn),-5%,0%,-6%,-16%,6%,15%[10 µM]
CC12CCC(C(=O)Nc3cccc(NC(=O)C45CCC(C)(C(=O)O4)C5(C)C)n3)(OC1=O)C2(C)C,-3%,17%,-7%,-1%,4%,11%
CC(C)CC(NC(=O)OCC1c2ccccc2-c2ccccc21)C(=O)O (stereo not drawn),8.9µM*,2%,x,-9%,x,x
C=CCN1C=C2C(=O)C(C)(OC(=O)c3cccs3)C(=O)C=C2C=C1CCCC(=O)OC (stereo not drawn),u,16µM*!,u,3%,2%[13.1 µM],-16%[10 µM]
CCCCn1c(SCC(=O)c2ccc3c(c2)NC(=O)CO3)nc2cc(S(N)(=O)=O)ccc21,2%,1%,-8%,x,-4%,-15%
COC(=O)c1cc(=O)n(Cc2ccc3c(c2)OCO3)c(=Nc2ccc(F)cc2)s1,u,-1%,31%,-5%,-7%,-19%
